# Assay results as given in PubChem BioAssay (Tox21).
# Unmarked numbers belong to inactive results. A call without a number means that no potency is given here. Activity calls are given as the source filed them. Calls follow the shape of the full dose curve.
# Molecular target: Acetylcholinesterase (Homo sapiens) (UniProt P22303)
# Assay: Acetylcholinesterase (AChE) small molecule antagonists: enzyme-based qHTS assay with human liver microsomes (AID 1347399); also: nearly all actives have a fitted effect of over 60% in size
# Details: Potency: qHTS inhibition; outcome: qHTS inhibition; series mostly up to 115 µM
# Procedure, shortened: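 Recombinant human AChE (50 mU/mL in the enzyme mix) and human liver microsomes (0.25 mg/mL final) were preincubated with compound and NADPH (0.25 mg/mL final) for 30 min at 37 C. Acetylthiocholine/DTNB was then added; thiocholine was read colorimetrically after 10 min at room temperature.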
# Chain of Acetylcholinesterase (Homo sapiens) (P22303 whole entry, looked up): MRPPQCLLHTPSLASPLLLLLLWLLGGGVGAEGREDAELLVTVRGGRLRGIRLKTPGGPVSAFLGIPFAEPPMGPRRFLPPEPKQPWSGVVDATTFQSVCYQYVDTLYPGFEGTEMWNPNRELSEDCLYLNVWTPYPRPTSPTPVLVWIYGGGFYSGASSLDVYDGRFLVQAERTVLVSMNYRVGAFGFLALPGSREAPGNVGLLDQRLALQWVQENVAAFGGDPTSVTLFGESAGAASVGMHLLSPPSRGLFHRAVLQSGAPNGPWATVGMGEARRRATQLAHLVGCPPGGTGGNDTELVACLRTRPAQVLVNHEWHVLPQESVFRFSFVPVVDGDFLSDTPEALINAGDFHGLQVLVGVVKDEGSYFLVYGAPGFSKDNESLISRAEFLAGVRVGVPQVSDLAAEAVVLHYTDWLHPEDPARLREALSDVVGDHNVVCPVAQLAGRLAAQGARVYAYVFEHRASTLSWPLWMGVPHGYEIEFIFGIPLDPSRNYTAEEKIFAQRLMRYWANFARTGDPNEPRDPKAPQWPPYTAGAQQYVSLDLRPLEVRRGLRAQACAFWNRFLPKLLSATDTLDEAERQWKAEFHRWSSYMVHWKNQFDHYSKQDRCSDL
SMILES,Potency,"activity change, negative = inhibition"
CN(C)CCN(C)CCN(C)C,inactive,
C=C(C)C(=O)OCCOc1ccccc1,inactive,
Cc1cc(C)c(N)c(Cl)c1,inactive,
Cc1ccc(N=Nc2c(O)ccc3ccccc23)c(C)c1,inactive,
C[C@]12C=CC(=O)C=C1CC[C@@H]1[C@@H]2[C@@H](O)C[C@@]2(C)[C@H]1CC[C@]2(O)C(=O)CO,inactive,
OCc1ccccc1,inactive,
CCCCCCCCCCCCCCCCBr,,0.57% [at 23.6 µM]
COc1ccc2c(c1)CCCC2=O,inactive,
O=Cc1cc2ccccc2o1,inactive,
CCN(CC)CCOC(=O)C1(C2CCCCC2)CCCCC1,inactive,
CC1=CCC2CC1C2(C)C (stereo not given),inactive,
NS(=O)(=O)c1ccc(NC(=O)CCC(=O)O)cc1,inactive,
O=[N+]([O-])c1cccc(Cl)c1,inactive,
CCOCC(=O)O,inactive,
CC(C)=CC(=O)C=C(C)C,inactive,
O=C(OCCOCCO)c1ccccc1Nc1cccc(C(F)(F)F)c1,inactive,
CCCCCCS,inactive,
CC(=O)Oc1ccc(C2(c3ccc(OC(C)=O)cc3)C(=O)Nc3ccccc32)cc1,inactive,
CC12CCC(CC1)C(C)(C)O2,inactive,
CC(=O)Oc1cccc2c1C(=O)c1c(OC(C)=O)cc(C(=O)O)cc1C2=O,inactive,

SMILES,Potency,"activity change, negative = inhibition"
NC(N)=Nc1nc(CSCC/C(N)=N/S(N)(=O)=O)cs1,inactive,
CCOC(=O)COc1ccc(C)cc1,inactive,
COC(=O)CCS,inactive,
COC(=O)c1cccnc1,inactive,
COC(=O)c1nc(Cl)c(Cl)nc1N,inactive,
CCCCCCCCS,inactive,
Cc1ccc(C=O)cc1C,inactive,
C=CCCCCCCCCOC(C)=O,inactive,
CCCCCCCCCCCCCCCBr,inactive,
NNS(=O)(=O)c1ccc(Oc2ccc(S(=O)(=O)NN)cc2)cc1,inactive,
OC[C@@H](O)[C@H](O)[C@H](O)[C@@H](O)CO,inactive,
CC(C)c1ccc2sc3ccccc3c(=O)c2c1,inactive,
CCCCCCN,inactive,
CN(C)CCOC(=O)C(c1ccccc1)C1(O)CCCC1 (stereo not given),inactive,
O=C1[C@@H]2[C@H]3CC[C@H](C3)[C@@H]2C(=O)N1CCCCN1CCN(c2ncccn2)CC1,inactive,
c1cnc2c(n1)CCCC2,inactive,
Cc1nc2ccc(Cl)cc2[nH]1,inactive,
CCOC(=O)COC(=O)c1ccccc1C(=O)OCC,inactive,
COS(=O)(=O)C(F)(F)F,inactive,
O=S(=O)(O)c1ccc2cc(O)ccc2c1,inactive,
